# Screening data: PubChem, several laboratories
# sEH inh: blocks human soluble epoxide hydrolase activity. recombinant human sEH enzymatic activity assay. inhibition, % at 2 µM. actives 0.34% (n = 91,000). AID 707; in the data active means inhibition above about 80%
# CYP2C19 inh: blocks human cytochrome P450 2C19; inhibition, % at 5 µM; actives 21% (n = 96,000); CYP2C19 Supersomes, luciferin-H EGE luminescence, 30 min;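 active means CYP2C19 inhibition above a set limit at 5 µM in the primary screen, cut at about 50% in these data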;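 further: plate controls were negative control wells for no effect and 2.5 mM tranylcypromine positive control for full effect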
# Target sequence (P33261 whole entry, looked up): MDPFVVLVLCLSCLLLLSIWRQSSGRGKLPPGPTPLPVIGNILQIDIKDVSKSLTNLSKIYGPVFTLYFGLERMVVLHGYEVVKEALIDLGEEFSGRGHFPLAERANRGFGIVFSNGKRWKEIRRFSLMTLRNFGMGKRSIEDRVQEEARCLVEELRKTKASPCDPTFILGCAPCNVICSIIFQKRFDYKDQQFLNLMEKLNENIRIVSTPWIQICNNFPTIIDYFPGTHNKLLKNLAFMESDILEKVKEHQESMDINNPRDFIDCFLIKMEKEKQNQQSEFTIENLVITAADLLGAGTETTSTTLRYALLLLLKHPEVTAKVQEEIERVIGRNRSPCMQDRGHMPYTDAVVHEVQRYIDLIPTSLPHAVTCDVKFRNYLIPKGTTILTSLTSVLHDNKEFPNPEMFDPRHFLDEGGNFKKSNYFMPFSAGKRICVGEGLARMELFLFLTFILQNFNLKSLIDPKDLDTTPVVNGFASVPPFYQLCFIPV
# sEH act: activators of human soluble epoxide hydrolase | P34913 | purified human sEH enzymatic activity, activator screen | activation, % at 2 µM | actives 0.04% (n = 91,000); in the data active means activation above about 37%
# CYP2C9 inhib: blocks human cytochrome P450 2C9; actives 20% (n = 96,000); inhibition, % at 5 µM; CYP2C9 Supersomes, luciferin-H conversion, luminescence; P11712;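 active means blocking of liver enzyme CYP2C9 beyond about 50% at 5 µM, limit read from the data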
# CYP2C19 activ: activators of human cytochrome P450 2C19; recombinant CYP2C19, luciferin-H EGE luminescence; stronger effect = higher value; 0 = fully inhibited enzyme, 1 = untreated enzyme; activation factor at 5 µM; 96,000 tested, under 10 active;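 active means activation factor of at least 2 at 5 µM in the primary screen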;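 further: 0 = wells with 2.5 mM tranylcypromine and 1 = vehicle-only wells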
# CYP2C9 activ: activators of human CYP2C9; P11712; recombinant CYP2C9, luciferin-H conversion, luminescence; stronger effect = higher value; factor 1 = untreated enzyme, 0 = blocked; activation factor at 5 µM; actives 1.4% (n = 96,000); AID 1024;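 active means activation factor of 2 or more for CYP2C9 at a 5 µM dose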;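 further: 0 = sulfaphenazole-blocked wells and 1 = vehicle-only wells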
# * = called active by the depositor; nt = not tested or not shown. Shown are actives, neighbours in structure and some others; about 27% of the full set was active somewhere.
SMILES,sEH inh,CYP2C19 inh,sEH act,CYP2C9 inhib,CYP2C19 activ,CYP2C9 activ
COCCn1c(SCC(=O)NC(=O)NC(C)(C)C)nc2ccccc21,-2,57*,2,27,0.4,0.7
CC(C)(O)c1nnn(-c2ccccc2)c1C(F)(F)F,-6,75*,3,-10,0.3,1.1
COc1ccc(-c2[nH]ncc2Oc2ccccc2OC)c(O)c1,5,94*,-5,75*,0.1,0.3
CCOC(=O)c1cc(CC)sc1NC(=O)Cc1ccccc1,-12,21,11,16,0.8,0.8
Cc1nnsc1SCCNC(=O)c1ccc(F)cc1,15,80*,-13,22,0.2,0.8
CCOC(=O)c1sc(NC(=O)c2ccc3ncsc3c2)nc1C,nt,-2,nt,-4,1,1
O=C(C[n+]1ccc(C(=O)N/N=C/c2ccc(Br)cc2)cc1)c1ccccc1,36,74*,-36,34,0.3,0.7
COc1cc(CNc2ccc(N3CCOCC3)c(C(=O)O)c2)ccc1OCC(N)=O,nt,-13,nt,-11,1.1,1.1
Cc1cccnc1NC(=O)C12CCC(C)(C(=O)O1)C2(C)C (configuration not stated),5,6,-6,24,0.9,0.8
CCOc1ccc(-c2n[nH]c(C)c2Oc2ccccc2OC)c(O)c1,-5,99*,7,89*,0,0.1
Cc1ccccc1OCCCC(=O)Nc1ccc(Br)cc1,93*,14,-93,0,0.9,1
Nn1c(SC/C=C/c2ccccc2)nnc1-c1ccccn1,-6,61*,7,27,0.4,0.7
COC(=O)c1ccc2ccn(CC(=O)NC(C)C)c2c1,nt,44,nt,27,0.6,0.7
O=C1CCCN1CN(C(=O)c1ccccc1)c1ccc(F)cc1,-3,-13,2,-6,1.1,1.1
CCn1c(SCc2ccc(C(=O)Nc3nccs3)cc2)nnc1-c1ccc(N)cc1,2,29,0,68*,0.7,0.3
Cn1c(-c2ccc(Br)o2)nc2cc(Br)ccc21,4,26,-6,9,0.7,0.9
Cc1ccc(OCC(=O)N2CCCCCC2)c(C)c1,6,80*,-11,-20,0.2,1.2
S=c1[nH]ncn1/N=C/c1ccccn1,-11,3,9,36,1,0.6
COc1ccccc1CNS(=O)(=O)c1c(C)[nH]c(=O)[nH]c1=O,3,15,-5,-12,0.8,1.1
c1cc2c(cc1-c1cnc3n1CCC3)OCCO2,6,-3,-3,-2,1,1
CC(C)OC(=O)c1ccc(NC(=O)c2ccco2)cc1,1,57*,-3,45,0.4,0.5
CN(C)c1nc(N)nc(Cn2ccnc2)n1,-15,54*,18,-6,0.5,1.1
CC(C)COc1ccc(-c2nn(-c3ccccc3)cc2C(=O)Nc2nccs2)cc1,-26,16,22,37,0.8,0.6
Cc1ccc(C(=O)Nc2ccccc2N2CCN(C(=O)C(C)C)CC2)cc1,-2,23,4,42,0.8,0.6
O=C1C(Cl)=C(NCC2CCCO2)C(=O)N1CCc1ccccc1 (configuration not stated),6,82*,-5,66*,0.2,0.3
SMILES,sEH inh,CYP2C19 inh,sEH act,CYP2C9 inhib,CYP2C19 activ,CYP2C9 activ
CCOC(=O)CSc1nc2ccccc2c(=O)n1CC1CCCO1 (configuration not stated),-2,14,2,21,0.9,0.8
COc1ccccc1OCCC(=O)OCC(=O)Nc1ncc(Cl)cc1Cl,-10,87*,9,-35,0.1,1.4
C=CCn1c(N)cc(=O)nc1SCC(=O)N1CCN(c2ccc(F)cc2)CC1,2,20,-2,4,0.8,1
CCOC(=O)c1sc(C)c2c1NC(c1ccc(N(C)C)cc1)NC2=O (configuration not stated),14,-15,-11,21,1.1,0.8
COC(=O)C(Cc1cnc(Cl)s1)(C(=O)OC)c1ccc([N+](=O)[O-])cc1,2,91*,-4,73*,0.1,0.3
CC1=C(C(=O)Nc2ccc(F)cc2)C(c2ccc(C)o2)C2=C(CC(C)(C)CC2=O)N1 (configuration not stated),6,11,-5,4,0.9,1
COc1ccc(C(C)=O)cc1COc1ccc(-n2cnnn2)cc1,-2,99*,2,93*,0,0.1
COC(=O)COc1ccc(S(=O)(=O)Nc2ccc(C(N)=O)cc2)cc1Cl,4,15,-3,42,0.9,0.6
O=C1CC(c2ccc(F)cc2)CC(O)=C1C1NCCc2ccccc21 (configuration not stated),-8,-7,8,2,1.1,1
CCCc1cc(=O)[nH]c(SCc2ccccc2Cl)n1,-9,50*,11,72*,0.5,0.3
Cc1cc(N(C)Cc2ccccc2)nc(-c2ccccc2)n1,-14,96*,15,80*,0,0.2
COc1cc(C2c3c(oc4ccccc4c3=O)C(=O)N2Cc2ccco2)ccc1O (configuration not stated),-6,37,10,42,0.6,0.6
CS(=O)(=O)N(CC(=O)Nc1ccccc1Sc1ccccc1)c1cccc(Br)c1,1,14,1,66*,0.9,0.3
COc1ccc(Cl)cc1Nc1nc(N2CCCC2)nc(N2CCCC2)n1,nt,-12,nt,1,1.1,1
O=[N+]([O-])c1ccc(NCCNS(=O)(=O)c2ccccc2)c(C(F)(F)F)c1,5,88*,-1,75*,0.1,0.3
CC(C)c1ccc(CNCc2ccccc2)cc1,3,75*,-1,8,0.2,0.9
CC(C)Cc1nc(S(=O)(=O)c2ccc(Cl)cc2)c(N2CCOCC2)o1,0,57*,-1,4,0.4,1
Cc1cc(N2C(=O)CC(C(C)c3ccccc3)C2=O)no1 (configuration not stated),16,nt,-13,nt,nt,nt
O=C(CSc1ncnc2c1oc1ccccc12)Nc1nc2ccccc2s1,-6,16,5,77*,0.8,0.2
Cc1ccc(C)n1NC(=O)c1ccccc1O,-2,19,1,45,0.8,0.6
Cc1cc(C(=O)OCC(=O)Nc2ccc(S(=O)(=O)N3CCOCC3)cc2)c(C)o1,70,29,-71,73*,0.7,0.3
Cc1noc(C)c1CN1C(=O)NC2(CCc3ccccc3C2)C1=O (configuration not stated),0,nt,-2,nt,nt,nt
